PubChem BioAssay AID651820 (National Center for Advancing Translational Sciences (NCATS), 2012)
About 12,000 (3.5%) of roughly 340,000 compounds were called active. Roughly 18% stayed inconclusive and do not appear here. This excerpt belongs to a sample that is enriched for actives. Values without a mark were called inactive. The call rests on the fitted dose curve; in most records, active means well fitted inhibition curve with a large enough effect; inconclusive means small, poorly fitted or top-dose-only effect, or another doubt; inactive means no such curve, though single readings can be large or run the other way.

Test: qHTS Assay for Inhibitors of Hepatitis C Virus (HCV)
Conditions: Huh7.5.1 HCVcc-Cre infection, luciferase reporter, 44 h; series mostly up to 41.8 µM; activity change, negative = inhibition: at the top concentration
In short: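 Infectious HCV cell culture screen: compound-treated cells (1,000/well, pre-plated 4 h) are infected with HCVcc-Cre at roughly 0.5 moi and grown 44 h. Infection is quantified by luciferase signal after 15 min substrate incubation at room temperature.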
On the % scale 0 is the no-effect control and ±100 the full control effect; potency means the concentration at half of the fitted maximal effect.

Structure (SMILES)	activity change, negative = inhibition	Potency
Cc1cnc(NC(=O)c2ccccn2)s1	–	10 µM (active)
O=C(CSc1nc(-c2ccco2)cc(C(F)(F)F)n1)N1CCc2ccccc2C1	–	11.2 µM (active)
O=C(COC(=O)c1ccc(F)cc1)Nc1ccc2c(c1)OCO2	2.6%	–
CCN1C[C@@H]2[C@@H]3C(=O)N(C)C(=O)[C@@H]3[C@](C)(C1=O)N2C(=O)c1ccccc1	9.82%	–
CCCCCCCCCCCCN1[C@@H](CC(C)=O)c2cc(F)cc(F)c2S1(=O)=O	7.87%	–
O=C(NCCCN1CCOCC1)c1cc(-c2ccc(Cl)cc2)on1	–	11.2 µM (active)
CCc1nc2ccccc2c(C(=O)NCc2ccc(OC)cc2)c1C	-0.211%	–
Cc1ccccc1N1CCN(C(=O)c2cccnc2)CC1	1.85%	–
C[C@]12CC[C@H](O)CC1=CCC1C2CC[C@@]2(C)C1CC[C@@H]2NC(=O)CCC(=O)O (some centres not stated)	-12.7%	–
CN1CCc2ccccc2C1Cc1ccccc1NC(=O)c1sc2ccccc2c1Cl (configuration not stated)	–	14.1 µM (active)
CCN(C(=O)COC(=O)c1sccc1C)c1c(N)n(Cc2ccccc2)c(=O)[nH]c1=O	-7.3%	–
Cc1ccc(CNC(=O)c2cccc3c2C(=O)c2ccc(N4CCC(C)CC4)cc2S3(=O)=O)cc1	–	10 µM (active)
O=C(/C=C/c1ccc(F)cc1)Nc1cccc(S(=O)(=O)Nc2cccc(C(F)(F)F)c2)c1	-16.9%	–
CNS(=O)(=O)c1cccc(C(=O)NC2CCCc3ccccc32)c1 (configuration not stated)	-13.6%	–
COc1cc(OC)cc(-c2c(C#Cc3ccsc3)c3cc(-c4ccc(OC)cc4F)ccc3n2C)c1	8.06%	–
CCN(CC)S(=O)(=O)c1ccc(CNC(=O)CN2C(=O)NC3(CCc4ccccc43)C2=O)cc1 (configuration not stated)	8.18%	–
COC(=O)c1ccc(-c2c(-c3ccccc3)ncc3cc(OC)c(OC)cc23)cc1	-3.02%	–
C[C@]12c3[nH]c4ccc(Cl)cc4c3CCN1C(=O)[C@@H](CC(=O)NCCCn1ccnc1)C[C@@H]2C(=O)N1CCOCC1	-1.63%	–
CC[C@]12c3[nH]c4ccc(OC)cc4c3CCN1C(=O)C(CC(=O)NCCN1CCOCC1)C[C@@H]2C(=O)N1CCN(C(=O)C2CC2)CC1 (some centres not stated)	-14.4%	–
OCCN1CCN(c2nnc(-c3ccccc3)c3ccccc23)CC1	-0.988%	–
O=C(O)c1ccc(S(=O)(=O)c2ccccc2)s1	4.5%	–
Cc1ccccc1CSCCNC(=O)c1ccc(Cl)c(S(=O)(=O)N2CCOCC2)c1	–	11.2 µM (active)
Cc1ccccc1-n1nc(C)c2cc(C(=O)NC3CC3)sc21	-26.6%	–
CCCn1c(N)c(N(CCOC)C(=O)C2CCCC2)c(=O)[nH]c1=O	11.3%	–
CCn1c(SCC(=O)Nc2ccc(Br)cc2)nc2sc3c(c2c1=O)CCN(C)C3	–	4.47 µM (active)
CC1CCCN(C(=O)c2cc(-c3ccco3)nc3ccccc23)C1 (configuration not stated)	0.714%	–

Structure (SMILES)	activity change, negative = inhibition	Potency
C=CCCC(=O)N1C[C@H]2CON(C)[C@H]2C[C@H]1c1cccc(Nc2ccccc2)c1	-15.5% [at 8.37 µM]	–
Cc1ccc(C)c(NC(=S)NNC(=S)Nc2ccc(C(C)C)cc2)c1	–	5.62 µM (active)
Cc1nn(Cc2ccccc2)c(C)c1C(=O)N1CCN(CC(=O)Nc2ccccc2Cl)CC1	-5.14%	–
OC(COc1ccccc1)Cn1cc(Br)cn1 (configuration not stated)	9.27%	–
Cc1ccc(C)c(NC(=O)CN(C)C(=O)c2ccc3ncsc3c2)c1	36.6%	–
C#CCOCCOCCOCCNc1nc(N2CCN(C(=O)Cn3cc(CCCCN)nn3)CC2)nc(N2CCN(C(=O)[C@H](CCCCN)n3cc(CCC(=O)O)nn3)CC2)n1	19.6%	–
NS(=O)(=O)c1ccc(CCNC(=O)COC(=O)COc2cccc(C(F)(F)F)c2)cc1	-0.623%	–
c1ccc(-c2nnc(N3CCOCC3)c3ccccc23)cc1	-6.08%	–
O=C(O)C(c1cccs1)C1(O)CCCCC1 (configuration not stated)	8.65%	–
Nc1nc(NCCCN2CCOCC2)nc(Nc2ccccc2)c1[N+](=O)[O-]	-9.65%	–
C=CC(=O)Nc1ccc(Nc2ccnc(Nc3ccc(N4CCN(C)CC4)cc3)n2)cc1	29.9% [at 8.37 µM]	–
C#CCOCCOCCOCCNc1nc(N2CCN(C(=O)[C@H](CO)n3cc([C@@H](N)C(C)C)nn3)CC2)nc(N2CCN(C(=O)[C@H](CCC(=O)O)n3cc([C@@H](N)[C@H](C)CC)nn3)CC2)n1	-8.15%	–
O=C1[C@@H](c2ccccc2)[C@@H](c2ccccc2)N1c1cccnc1	–	5.01 µM (active)
Clc1ccc(N/N=C/c2cccs2)nn1	0.874%	–
Clc1ncn(CCOc2ccccc2)c1Cl	29%	–
CCOc1ccc(NC(=O)COc2ccc(C(=O)NC3CCCc4ccccc43)cc2OC)cc1 (configuration not stated)	1.4e-06%	–
COCCN(C(=O)CSCc1ccc(C)cc1)c1c(N)n(CC(C)C)c(=O)[nH]c1=O	-7.8%	–
Cc1cc(NC(=O)CSc2nc3ccccc3n2CC(C)C)no1	-11.2%	–
COc1c(C)cc(C(=O)C2CCCN(S(=O)(=O)c3c(C)noc3C)C2)cc1C (configuration not stated)	–	10 µM (active)
O=C1COc2c1ccc(O)c2O	13.3%	–
O=C(N/N=C/c1ccc(OC(=O)c2ccccc2Cl)cc1)c1ccc(O)cc1	-17.5%	–
CCCCn1c(SCC(=O)N2CCCC2=O)nc2cc(S(N)(=O)=O)ccc21	14.2%	–
CCC(O)CNc1nc(-n2nc(C)cc2C)nc2sc3c(c12)CC(C)(C)OC3 (configuration not stated)	-11%	–
COc1ccc(CCNC(=O)C(=O)NCC2OCCN2S(=O)(=O)c2ccc(F)cc2)cc1OC (configuration not stated)	-27.6%	–
CC1CCCCC1NC(=O)NC(=O)COC(=O)C1=NN(c2ccccc2)C(=O)CC1 (configuration not stated)	-10.4%	–
COc1ccccc1C(=O)NCCC(=O)NC1=NCCS1	5.53%	–

Structure (SMILES)	activity change, negative = inhibition	Potency
Cc1nn(C)c(Oc2ccc(Cl)cc2)c1C=O	-11.1%	–
COc1cccc(C(=O)Nc2c3c(nn2-c2cccc(C)c2C)CS(=O)(=O)C3)c1OC	-22.1%	–
CCN(CC(=O)Nc1c(F)cccc1F)C(=O)Cc1cccs1	5.83%	–
Cn1c2ccccc2c(=O)c2c(=O)n(Cc3ccco3)c(COc3ccccc3)nc21	-7.18%	–
Cc1ccc2nc(S(=O)(=O)O)[nH]c2c1	14.7%	–
CN1CCOC1c1ccc(C2OCCN2C)cc1 (configuration not stated)	17.6%	–
COc1ccc(OCC(O)CN(C)C(=O)C(C)Oc2ccccc2)cc1 (configuration not stated)	7.61%	–
Nc1ccc2nn(-c3ccc(Cl)cc3)nc2c1	-11.2%	–
COc1ccc(-c2c(C)cc3oc(=O)cc(-c4ccccc4)c3c2C)cc1C=O	-7.87%	–
Cc1cc(=O)oc2ccc(OCC(=O)O)cc12	11%	–
CCOc1ccc(C(CC(=O)O)NC(=O)C23CC4CC(CC(C4)C2)C3)cc1OC (configuration not stated)	12%	–
FC(F)(F)c1cccc(Nc2ncnc3ccccc23)c1	-26.2%	–
CCOc1ccc(C(CC(=O)O)NC(=O)Cc2ccccc2)cc1OC (configuration not stated)	20%	–
O=C(NCCS(=O)(=O)NCc1ccc(F)cc1)c1ccccc1	-2.73% [at 8.37 µM]	–
Cc1ccc(S(=O)(=O)N(C)C)cc1NC(=O)COC(=O)/C=C/c1cccs1	-12.4%	–
O=C(O)c1ccc(Cn2cnc3c(=S)nc[nH]c32)cc1	9.47%	–
Cc1cnc(NC(=O)CSc2c(Cl)cccc2Cl)s1	6.41%	–
O=S(=O)(c1ccccc1)N1CCC(c2ccccc2)CC1	4.33%	–
CCN1C[C@@H]2[C@@H]3C(=O)N(Cc4ccccc4)C(=O)[C@@H]3[C@](C)(C1=O)N2C(=O)c1ccc(C(C)(C)C)cc1	7.51%	–
COc1ccc(OC)c(Nc2nc(-c3ccc(O)c(O)c3)cs2)c1	–	10 µM (active)
O=C(CN1C(=O)NC2(CCCCCCC2)C1=O)NCc1ccc(F)cc1	-0.305%	–
O=C(CNc1ccccc1N1CCCC1=O)Nc1cc(Cl)ccc1-n1cncn1	0.824%	–
N#Cc1ccc(C(=O)OCC(=O)NC(=O)NC2CCCCC2)cc1	13.3%	–
O=C(COc1ccc(F)cc1Br)NCC1COc2ccccc2O1 (configuration not stated)	-24.9%	–
CCOc1cccc(/C=C/c2ccc3ccccc3n2)c1OC(C)=O	–	11.2 µM (active)
Cc1ccc(N(Cc2cc3ccccc3[nH]c2=O)C(=O)c2cccs2)cc1	-18.6%	–

Structure (SMILES)	activity change, negative = inhibition	Potency
Cc1cc(Nc2ccc(N3CCOCC3)cc2)c2cccc(C)c2n1	-9.69%	–
NS(=O)(=O)c1ccc(CCNC(=O)CCCn2c(SCC(=O)N3CCCC3)nc3ccsc3c2=O)cc1	–	2 µM (active)
CCOC(=O)c1c(NC(=O)CSc2nnc(CN3CCOCC3)n2C)sc2c1CCCC2	–	22.4 µM (active)
Cc1ccc(NC(=O)C2CCCN(S(=O)(=O)c3c(C)noc3C)C2)c(C)c1 (configuration not stated)	-11.6%	–
Cc1cccc(OCCC(=O)OCc2csc(CC(=O)Nc3ccccc3C)n2)c1	-5.01%	–
COc1ccc(Nc2ccc3ccccc3c2)cc1	-3.86%	–
N#Cc1ccc(CN2CCN(CC(=O)Nc3ccccc3C(=O)NC3CC3)CC2)cc1	-0.21%	–
COc1ccccc1C(=O)NCC(=O)NCCSc1ccc(Br)cc1	31.4%	–
CS(=O)(=O)N1CCN(c2ccc(C(=O)NC3C4CC5CC(C4)CC3C5)cc2[N+](=O)[O-])CC1 (configuration not stated)	–	11.2 µM (active)
C=CCOC(=O)N1CCC2CC1c1cc(-c3ccc(OC)cc3)ccc12 (configuration not stated)	2.52% [at 8.37 µM]	–
Brc1ccc(OCCn2ccnc2)cc1	18.5%	–
CC[C@]12c3[nH]c4cc(CCC(=O)N(C)C)ccc4c3CCN1C(=O)[C@@H](CC(=O)NCc1ccco1)C[C@@H]2C(=O)N1CCN(C(=O)c2ccco2)CC1	-1.33% [at 8.37 µM]	–
O=C(NN=Cc1ccc(N2CCOCC2)cc1)c1cc2ccccc2cc1O	-0.628%	–
COc1ccc2c(c1)C(=O)CC(c1ccccc1)O2 (configuration not stated)	-13.2%	–
Cc1nc2ccccc2c2oc(C(=O)NCCCN3CCC(C)CC3)cc12	-20.7%	–
O=C(COC(=O)c1cccc(Cl)c1)NC1CCCCCCC1	0.0254%	–
CCn1c(NCCc2ccc(OC)c(OC)c2)nc2c1c(=O)n(C)c(=O)n2C	–	11.2 µM (active)
CCOc1ccc(-n2c(SCC(=O)Nc3ccc(OC)cc3)nc3sc4c(c3c2=O)CCN(C)C4)cc1	–	11.2 µM (active)
CC(=O)Nc1ccc(S(=O)(=O)Nc2nc(-c3ccc(C(C)(C)C)cc3)cs2)cc1	15.6%	–
CCCCCCOC(=O)NCC(O)c1ccccc1 (configuration not stated)	6.95%	–
COc1ccc(-c2c(-c3cc(OC)cc(OC)c3)n(C)c3ccc(-c4ccn[nH]4)cc23)cc1	–	11.2 µM (active)
O=C(NCc1ccc(Cl)cc1)C(=O)NCC1CCCN1S(=O)(=O)c1cccs1 (configuration not stated)	-4.44%	–
CCN(CC)P(=O)(Nc1ccc(SC(F)F)cc1)c1ccc(N(C)C)cc1NC(=O)c1ccco1 (configuration not stated)	–	22.4 µM (active)
CC(=O)c1cccc(NC(=O)c2ccncc2)c1	1.02%	–
